Compound activity deposited in PubChem BioAssay by National Center for Advancing Translational Sciences (NCATS).
This is a sample that favours compounds with a hit; in the whole collection about 19% have one here.
IL-1B inflam inh – qHTS for Inhibitors of Inflammasome Signaling: IL-1-beta AlphaLISA Primary Screen; 360,000 tested, 4.7% active; activity change, % at 57.5 µM; THP-1 LPS/ATP IL-1B secretion, AlphaLISA, 16 h; hits give low values; AID 743279, 2014; in the data active means activity change below about -50%; inconclusive means mostly about -30% to -49%; further: on the % scale 0 is the no-effect control and ±100 the full control effect
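THP-1 cells pretreated 1 hr with compounds (up to 57.5 uM final), then stimulated with LPS (250 ng/mL final) plus ATP (1.25 mM final); secreted IL-1B measured by AlphaLISA after 16 hr, decreased signal indicating inhibition.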
HepG2 tox – qHTS for Inhibitors of TGF-b: Cytotox Counterscreen; HepG2 CAGA-GFP viability, ATP luminescence, 18 h; Potency, µM (top dose mostly 46.1 µM), inactives show top-dose activity change, negative = cytotoxicity, usual class: cytotoxic; 410,000 tested, 0.76% active; AID 588856, 2011; further: potency means the concentration at half of the fitted maximal effect
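HepG2 CAGA-GFP cells (1000/well, DMEM with 1% FBS) received compound, then TGF-beta at 500 pg/mL final, and were incubated 18 hours at 37 degrees C. Viability was read by CellTiter-Glo luminescence. Media-only wells were set as complete cell-killing and DMSO as no toxicity.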
TGFb SMAD3 inh – qHTS for Inhibitors of TGF-b | HepG2 CAGA-GFP TGF-b/SMAD3 reporter, GFP fluorescence, 18 h; TGF-beta stimulated, 500 pg/mL final | Potency, µM (series often up to 46.1 µM), for inactives: top-dose activity, negative = inhibition, usual class: inhibitors | 410,000 tested, 1.2% active | AID 588855, 2011; further: potency means the concentration at half of the fitted maximal effect; on the % scale 0 is the no-effect control and ±100 the full control effect; nearly all actives have a fitted effect of over 65% in size
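Cell-based qHTS in HEPG2 carrying a CAGA-GFP Smad reporter; compounds added before 500 pg/mL final TGF-beta, 18 h incubation at 37 degrees C, GFP fluorescence quantified per cell by imaging cytometry.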
TDP1 cell CPT – qHTS for Inhibitors of human tyrosyl-DNA phosphodiesterase 1 (TDP1): qHTS in cells in presence of CPT; AID 686979, 2013; Potency, µM (highest dose often 46.2 µM), for inactives: top-dose activity change, negative = growth inhibition, most hits filed as inhibitors; 420,000 tested, 12% active; chicken DT40 Tdp1-/-;hTDP1 cells + 20 nM CPT, ATP luminescence, 48 h; further: potency means the concentration at half of the fitted maximal effect; on the % scale 0 is the no-effect control and ±100 the full control effect; nearly all actives have a fitted effect of over 55% in size
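Chicken DT40 Tdp1-/- cells complemented with human TDP1, 400 cells/well, exposed to compounds plus 20 nM camptothecin for at least 48 h at 37 C; viability read as ATP content by CellTiter-Glo luminescence.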
ASM inhibitor – Inhibitors of Secretory Acid Sphingomyelinase (S-ASM): qHTS; Potency, µM (top dose mostly 57.5 µM), for inactives: at the top dose activity change, negative = inhibition, actives largely listed as inhibitors; 340,000 tested, 0.006% active; AID 504937, 2011; placental ASM, HMU-PC fluorogenic substrate, 60 min; further: potency means the concentration at half of the fitted maximal effect
Target sequence (P17405 47-631 limits assumed): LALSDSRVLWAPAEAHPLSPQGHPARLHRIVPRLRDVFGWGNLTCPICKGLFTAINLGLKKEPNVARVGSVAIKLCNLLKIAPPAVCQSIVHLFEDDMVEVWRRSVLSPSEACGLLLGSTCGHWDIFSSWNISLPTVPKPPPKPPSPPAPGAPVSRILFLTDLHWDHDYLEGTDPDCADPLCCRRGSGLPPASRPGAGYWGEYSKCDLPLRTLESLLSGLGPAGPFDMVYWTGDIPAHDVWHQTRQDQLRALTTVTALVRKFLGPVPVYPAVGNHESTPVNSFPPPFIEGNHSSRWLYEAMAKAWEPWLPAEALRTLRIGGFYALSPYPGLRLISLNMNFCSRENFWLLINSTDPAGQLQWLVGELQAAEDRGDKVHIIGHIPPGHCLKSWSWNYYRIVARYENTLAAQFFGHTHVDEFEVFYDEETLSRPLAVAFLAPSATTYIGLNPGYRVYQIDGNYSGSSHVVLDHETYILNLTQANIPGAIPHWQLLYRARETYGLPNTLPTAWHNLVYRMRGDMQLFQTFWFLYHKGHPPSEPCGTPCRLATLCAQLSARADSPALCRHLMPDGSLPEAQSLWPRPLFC
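Fluorogenic HMU-PC substrate (9 uM final) is turned over by placental ASM in 60 min at 37 C after a 10 min compound preincubation. Reaction ended by alkaline stop (pH 10), with fluorescence read at 386/447 nm.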
TDP1 cell noCPT – qHTS for Inhibitors of human tyrosyl-DNA phosphodiesterase 1 (TDP1): qHTS in cells in absence of CPT; 420,000 tested, 15% active; Potency, µM (highest dose often 46.2 µM), inactives show at the highest dose activity change, negative = growth inhibition, usual class: inhibitors; AID 686978, 2013; DT40 Tdp1-/- hTDP1 cells, no CPT, ATP luminescence, 48 h; further: potency means the concentration at half of the fitted maximal effect; on the % scale 0 is the no-effect control and ±100 the full control effect; nearly all actives have a fitted effect of over 55% in size
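Stably hTDP1-transfected Tdp1-null chicken DT40 cells were treated with library compounds minus camptothecin and grown for at least 48 hr at 37 °C, after which cellular ATP was quantified by luminescence.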
Numbers without * were called inactive; ? = inconclusive; nt = no result given. Unless noted, the call rests on the fitted dose curve; in most records, active means well fitted curve in the direction sought with a large enough effect; inconclusive means small, poorly fitted or top-dose-only effect, or another doubt; inactive means no such curve, though single readings can be large; an effect the other way counts as inactive or inconclusive.

SMILES	IL-1B inflam inh	HepG2 tox	TGFb SMAD3 inh	TDP1 cell CPT	ASM inhibitor	TDP1 cell noCPT
O=C(O)CC1COc2ccccc2N1C(=O)c1ccccc1Cl (stereo unspecified)	23.3	46.4%	13.0%	4.9%	-0.7%	-14.8%
COc1ccccc1NC(=O)CSc1oc(-c2ccccc2)nc1S(=O)(=O)c1ccc(C)cc1	nt	-14.0%	-14.7%	18.4µM*	nt	20.6µM*
COc1ccc(NC(=O)CCS(=O)(=O)c2nc(-c3ccc4c(c3)OCO4)cc(C(F)(F)F)n2)cc1OC	nt	-21.3%	-8.4%	?	nt	?
O=C(Nc1ccc(N2CCN(C(=O)c3cccs3)CC2)cc1)c1cccc(F)c1	-88.6*	-6.9%	-6.7%	16.4µM*	-5.8%	20.6µM*
COc1ccccc1CNc1nc(Nc2ccccc2-n2cccn2)c2sccc2n1	-14.8	-33.3%	?	14.6µM*	nt	16.4µM*
O=C(CCSc1ccccc1)NNC(=O)c1ccccc1F	41.3	2.0%	5.8%	-0.1%	3.2%	-21.0%
CN(C)CCN(C(=O)C1CCCCC1)c1nc2cc3c(cc2s1)OCCO3	?	-22.7%	-22.3%	-15.1%	nt	9.2µM*
CC(C)c1ccc(NC(=O)c2ccc(F)c(S(=O)(=O)N3CCCCCC3)c2)cc1	nt	-12.5%	-6.9%	?	nt	?
C=CCc1ccc(OCCCN2CCCC(C)C2)c(OC)c1 (stereo unspecified)	8.1	-22.1%	-16.7%	-5.0%	-3.3%	?
Cc1cccc(NC(=O)CCN2CCN(C/C=C/c3ccccc3)CC2)c1	-76.6*	-34.4%	-5.2%	?	6.7%	20.6µM*
O=C(Nc1cccc(-c2nnc(-c3ccccc3)o2)c1)c1ccc(Br)o1	-24.4	-45.2%	?	18.4µM*	-24.9%	?
C#Cc1ccc([C@H]2C=C(C(=O)OCC=C)O[C@@H](OCCCCO)C2)cc1	18.2	-7.1%	0.5%	-29.9%	-0.4%	-7.5%
CC(C)CCOc1ccccc1Cn1c(=O)sc2ccccc21	nt	-13.3%	-11.9%	?	nt	?
CC(C)(C)N(Cc1ccccc1)C(=O)CN1C(=O)c2ccccc2S1(=O)=O	1.6	1.8%	6.9%	?	1.1%	20.6µM*
COc1ccccc1C(=O)Cc1ccccc1	7.2	-6.5%	-9.6%	-4.2%	-2.1%	-6.9%
Cc1ccc(CN2CCSc3ccc(C(=O)Nc4ccc(Cl)cc4)cc32)cc1	nt	-3.2%	-6.2%	23.1µM*	nt	?
CCc1cc(C(=O)OC)c(NC(=O)CN2CCN(C(=O)c3ccco3)CC2)s1	0.0	-8.7%	-9.7%	?	2.9%	?
COc1ccc(Nc2nc3cc(-c4sccc4C)sc3c(=O)n2C)cc1OC	-1.7	-15.7%	?	1.3µM*	nt	1.03µM*
O=C(NNc1nc(-c2ccc(Br)cc2)cs1)c1ccco1	-1.8	-38.4%	?	18.4µM*	-0.5%	16.4µM*
Cc1[nH]c2ccccc2c1C(C[N+](=O)[O-])c1ccco1 (stereo unspecified)	4.3	-13.5%	-15.0%	?	-2.0%	?
Cc1ccc2c(CN(C)Cc3ccccc3)cc(=O)oc2c1	36.0	-16.9%	-11.8%	18.4µM*	nt	?
COc1ccccc1N1CCN(S(=O)(=O)CCNC(=O)COc2ccccc2)CC1	-17.8	-8.6%	-17.3%	?	nt	?
Cc1cccn2c(Nc3ccc4c(c3)OCCO4)c(-c3ccc(Br)o3)nc12	nt	-21.4%	?	?	nt	?
CCOc1ccccc1NC(=O)CN1C(=O)COc2ccc(S(=O)(=O)N3CCCCCC3)cc21	nt	-7.0%	-28.1%	?	nt	20.6µM*
CCc1ccc2c(c1)N(CC(C)CN(C)C)c1ccccc1S2 (stereo unspecified)	nt	nt	nt	?	nt	15µM*
SMILES	IL-1B inflam inh	HepG2 tox	TGFb SMAD3 inh	TDP1 cell CPT	ASM inhibitor	TDP1 cell noCPT
Cc1ccc(CNC(=O)c2c(O)nc3cc(C)ccn3c2=O)cc1	nt	-9.6%	8.7%	-6.0%	nt	-4.6%
CCCC(=O)NC(=S)Nc1ccc(N2CCN(C(=O)c3cccs3)CC2)cc1	-85.4*	-23.1%	?	16.4µM*	-0.8%	14.6µM*
O=C(CN1C(=O)NC2(CCCc3ccccc32)C1=O)c1ccccc1F (stereo unspecified)	-8.8	-22.5%	4.3%	-6.3%	-1.3%	-12.0%
CCOC(=O)c1c(C)[nH]c(C)c1S(=O)(=O)N1CCCC(C(=O)N2CCN(c3cc(C)ccc3C)CC2)C1 (stereo unspecified)	nt	-25.4%	?	?	nt	?
O=C(CSCc1ccc([N+](=O)[O-])cc1)Nc1ccccc1C(=O)O	0.0	6.0%	?	1.7%	1.0%	?
O=c1c(-c2ccccc2)cocc1-c1ccccc1	-18.6	-7.4%	1.5%	-15.9%	nt	-6.8%
c1ccc(OCCNc2nc(NCC3CC3)nc3ccsc23)cc1	?	-35.7%	?	4.61µM*	nt	4.61µM*
Cc1ccc(-n2nc3ccc(NC(=O)/C=C/c4ccco4)cc3n2)cc1	14.5	-1.3%	-39.4%	20.6µM*	8.2%	?
CN=c1scc(C)n1/N=C/c1cc(Br)c(O)c(OC)c1	11.3	1.8%	-16.7%	?	50.5%	16.4µM*
CN1/C(=C/c2cc[n+](C)c3ccccc23)C=Cc2ccccc21	-96.9*	-16.7%	?	0.461µM*	-2.2%	0.184µM*
